From PubChem BioAssay AID1159580 (chemical genetic matrix, 2015)
About 2,000 (36%) of roughly 5,500 compounds were called active. Not shown: some 18% with an inconclusive outcome. No stated cut-off is given here; in the data, active means normalized growth mostly below about 0.91 (no sharp cut-off); inconclusive means no clear call, values can overlap the other calls; inactive means mostly above about 0.92. The list shows a part of the results.

Experiment: chemical genetic growth profiling, strain panel (AID 1159580);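 further: tested at 20 µM; growth read once vehicle control cultures reached saturation at 30 °C; 1 = growth at the plate median or of vehicle wells; lower values mean less growth of the strain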
Conditions: growth OD

Measured: normalized growth

C=CCc1cc(OC)c2c(c1OC)OCO2
active: S. cerevisiae deletion strains, locus YKL068W, hits give low values 0.94 | S. cerevisiae deletion strains, locus YKR026C, strain gcn3, hits give low values 0.909 | S. cerevisiae deletion strains, locus YKR091W, strain srl3, hits give low values 0.922 | S. cerevisiae deletion strains, locus YLL026W, hits give low values 0.923 | S. cerevisiae deletion strains, locus YLR102C, strain apc9, hits give low values 0.923 | S. cerevisiae deletion strains, locus YLR320W, strain mms22, hits give low values 0.666 | S. cerevisiae deletion strains, locus YML124C, strain tub3, hits give low values 0.931 | S. cerevisiae deletion strains, locus YMR129W, hits give low values 0.921 | S. cerevisiae deletion strains, locus YMR205C, strain PFK2, hits give low values 0.83 | S. cerevisiae deletion strains, locus YNL071W, strain lat1, hits give low values 0.737 | S. cerevisiae deletion strains, locus YNL233W, strain BNI4, hits give low values 0.835 | S. cerevisiae deletion strains, locus YNL307C, strain MCK1, hits give low values 0.862 | S. cerevisiae deletion strains, locus YOR184W, strain ser1, hits give low values 0.872 | S. cerevisiae deletion strains, locus YPL240C, strain hsp82, hits give low values 0.927 | S. cerevisiae deletion strains, locus YPR119W, strain clb2, hits give low values 0.926
inactive: S. cerevisiae deletion strains, locus YJR075W, strain HOC1, hits give low values 0.928 | S. cerevisiae deletion strains, locus YKL009W, strain mrt4, hits give low values 0.953 | S. cerevisiae deletion strains, locus YKL085W, strain MDH1 (second series), hits give low values 0.939 | S. cerevisiae deletion strains, locus YKL085W, strain MDH1, hits give low values 0.939 | S. cerevisiae deletion strains, locus YKL160W, strain elf1, hits give low values 0.915 | S. cerevisiae deletion strains, locus YKL190W, strain CNB1, hits give low values 0.964 | S. cerevisiae deletion strains, locus YKR001C, strain vps1, hits give low values 0.953 | S. cerevisiae deletion strains, locus YLL001W, strain dnm1, hits give low values 0.96 | S. cerevisiae deletion strains, locus YLL041C, strain sdh2, hits give low values 0.947 | S. cerevisiae deletion strains, locus YLR027C, strain aat2, hits give low values 0.941 | S. cerevisiae deletion strains, locus YLR039C, strain RIC1, hits give low values 1.03 | S. cerevisiae deletion strains, locus YLR058C, strain SHM2, hits give low values 0.976 | S. cerevisiae deletion strains, locus YLR113W, strain HOG1, hits give low values 0.957 | S. cerevisiae deletion strains, locus YLR221C, strain rsa3, hits give low values 0.948 | S. cerevisiae deletion strains, locus YLR258W, strain gsy2, hits give low values 0.941 | S. cerevisiae deletion strains, locus YLR262C, strain YPT6 (second series), hits give low values 0.903 | S. cerevisiae deletion strains, locus YLR262C, strain YPT6, hits give low values 1.06 | S. cerevisiae deletion strains, locus YLR268W, strain sec22, hits give low values 1.01 | S. cerevisiae deletion strains, locus YLR330W, strain CHS5, hits give low values 0.967 | S. cerevisiae deletion strains, locus YLR342W, strain FKS1 (second series), hits give low values 0.953 | S. cerevisiae deletion strains, locus YLR342W, strain FKS1, hits give low values 0.932 | S. cerevisiae deletion strains, locus YLR357W, strain rsc2, hits give low values 1.07 | S. cerevisiae deletion strains, locus YLR370C, strain arc18, hits give low values 0.924 | S. cerevisiae deletion strains, locus YLR371W, strain rom2, hits give low values 0.943 | S. cerevisiae deletion strains, locus YLR384C, strain iki3, hits give low values 0.935 | S. cerevisiae deletion strains, locus YLR418C, strain cdc73, hits give low values 0.938 | S. cerevisiae deletion strains, locus YML016C, strain PPZ1, hits give low values 0.988 | S. cerevisiae deletion strains, locus YML032C, strain rad52, hits give low values 0.987 | S. cerevisiae deletion strains, locus YML120C, strain ndi1, hits give low values 0.969 | S. cerevisiae deletion strains, locus YMR058W, strain fet3, hits give low values 0.951 | S. cerevisiae deletion strains, locus YMR078C, strain ctf18, hits give low values 0.943 | S. cerevisiae deletion strains, locus YMR125W, strain sto1, hits give low values 0.896 | S. cerevisiae deletion strains, locus YMR223W, strain ubp8, hits give low values 0.935 | S. cerevisiae deletion strains, locus YMR231W, strain pep5, hits give low values 1 | S. cerevisiae deletion strains, locus YMR263W, strain SAP30, hits give low values 0.94 | S. cerevisiae deletion strains, locus YMR307W, strain GAS1, hits give low values 0.987 | S. cerevisiae deletion strains, locus YNL067W, strain RPL9B, hits give low values 0.921 | S. cerevisiae deletion strains, locus YNL128W, strain TEP1, hits give low values 0.971 | S. cerevisiae deletion strains, locus YNL153C, strain GIM3, hits give low values 0.97 | S. cerevisiae deletion strains, locus YNL183C, strain NPR1, hits give low values 0.916 | S. cerevisiae deletion strains, locus YNL209W, strain ssb2, hits give low values 0.962 | S. cerevisiae deletion strains, locus YNL248C, strain rpa49, hits give low values 0.969 | S. cerevisiae deletion strains, locus YNL250W, strain rad50, hits give low values 0.967 | S. cerevisiae deletion strains, locus YNL271C, strain bni1, hits give low values 0.929 | S. cerevisiae deletion strains, locus YNL298W, strain CLA4, hits give low values 0.96 | S. cerevisiae deletion strains, locus YNL322C, strain KRE1 (second series), hits give low values 0.933 | S. cerevisiae deletion strains, locus YNL322C, strain KRE1, hits give low values 0.961 | S. cerevisiae deletion strains, locus YNR049C, strain mso1, hits give low values 0.942 | S. cerevisiae deletion strains, locus YNR052C, strain pop2, hits give low values 0.984 | S. cerevisiae deletion strains, locus YOL006C, strain TOP1, hits give low values 0.589 | S. cerevisiae deletion strains, locus YOL012C, strain htz1 1.06 | S. cerevisiae deletion strains, locus YOL147C, strain pex11, hits give low values 0.943 | S. cerevisiae deletion strains, locus YOR001W, strain rrp6, hits give low values 0.949 | S. cerevisiae deletion strains, locus YOR061W, strain CKA2, hits give low values 0.981 | S. cerevisiae deletion strains, locus YOR069W, strain VPS5, hits give low values 0.99 | S. cerevisiae deletion strains, locus YOR070C, strain gyp1, hits give low values 0.982 | S. cerevisiae deletion strains, locus YOR080W, strain dia2, hits give low values 0.991 | S. cerevisiae deletion strains, locus YOR083W, strain WHI5, hits give low values 0.951 | S. cerevisiae deletion strains, locus YOR106W, strain vam3, hits give low values 0.956 | S. cerevisiae deletion strains, locus YOR136W, strain idh2, hits give low values 0.974 | S. cerevisiae deletion strains, locus YOR144C, strain elg1, hits give low values 0.952 | S. cerevisiae deletion strains, locus YOR231W, strain MKK1, hits give low values 0.999 | S. cerevisiae deletion strains, locus YOR265W, strain rbl2, hits give low values 0.967 | S. cerevisiae deletion strains, locus YOR270C, strain vph1, hits give low values 0.841 | S. cerevisiae deletion strains, locus YOR290C, strain snf2, hits give low values 0.926 | S. cerevisiae deletion strains, locus YOR316C, strain cot1, hits give low values 0.929 | S. cerevisiae deletion strains, locus YPL051W, strain arl3, hits give low values 0.998 | S. cerevisiae deletion strains, locus YPL055C, strain LGE1, hits give low values 0.908 | S. cerevisiae deletion strains, locus YPL078C, strain atp4, hits give low values 0.906 | S. cerevisiae deletion strains, locus YPL106C, strain sse1, hits give low values 0.987 | S. cerevisiae deletion strains, locus YPL241C, strain CIN2, hits give low values 0.967 | S. cerevisiae deletion strains, locus YPL256C, strain CLN2, hits give low values 0.977 | S. cerevisiae deletion strains, locus YPR141C, strain kar3, hits give low values 0.94 | S. cerevisiae deletion strains, locus YPR163C, strain tif3, hits give low values 0.968 | S. cerevisiae deletion strains, locus YPR167C, strain met16, hits give low values 0.939 | S. cerevisiae deletion strains, strain wtn01, hits give low values 0.933 | S. cerevisiae strains, strain wild type, hits give low values 0.999
